This note sets out measurements from paper PMC7862700, “An all-to-all approach to the identification of sequence-specific readers for epigenetic DNA modifications on cytosine”.

What all share (test): DAPPL (digital affinity profiling via proximity ligation, sequencing); 10 mM Tris-HCl pH 7.5, 50 mM NaCl, 1 mM DTT, 4% glycerol, room temperature, 30 min; GST-TFs on glutathione beads, 16-mer random dsDNA library, 0.1% formaldehyde crosslink after washing; high values mean tight binding
What all share (settings): protein: recombinant; tags: N-terminal GST; dsDNA, one strand shown

For experiment [1], the target named is T1, GABPA (Homo sapiens, UniProt Q06546 1-454).
T1 sequence: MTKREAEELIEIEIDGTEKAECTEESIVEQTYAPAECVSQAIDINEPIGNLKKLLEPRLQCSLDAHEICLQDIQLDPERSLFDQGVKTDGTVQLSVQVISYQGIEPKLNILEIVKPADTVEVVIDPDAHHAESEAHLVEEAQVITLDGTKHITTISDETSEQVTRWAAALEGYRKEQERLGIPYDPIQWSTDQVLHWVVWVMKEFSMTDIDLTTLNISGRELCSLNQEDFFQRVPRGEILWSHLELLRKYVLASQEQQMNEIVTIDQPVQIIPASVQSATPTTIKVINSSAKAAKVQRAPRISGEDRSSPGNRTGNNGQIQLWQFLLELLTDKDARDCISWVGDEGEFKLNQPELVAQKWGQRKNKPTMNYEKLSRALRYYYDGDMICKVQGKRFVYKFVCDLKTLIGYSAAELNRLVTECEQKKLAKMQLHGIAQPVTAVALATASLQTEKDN
In short, it runs like this: (§1)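 A tag-only sample was pooled with DNA-barcoded human transcription factors that had been expressed in yeast as GST fusions and captured on glutathione beads. The pools were incubated for 30 min at room temperature with 200 nmole of a random double-stranded 16-mer DNA library in Tris/NaCl/DTT/glycerol buffer, then washed, crosslinked with 0.1% formaldehyde, proximity-ligated (BsaI/T4 ligase, 1 h, 37 °C), PCR-amplified and sequenced on an Illumina NextSeq500. Binding signal is each hexamer's read frequency for a factor divided by its frequency for the tag-only sample.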

Experiment [2] concerns the target ELF1 (Homo sapiens, UniProt P32519 1-619). The procedure, abridged:
as §1

Experiment [3] deals with T2, ELK3 (Homo sapiens, UniProt P41970 1-407).
T2 sequence: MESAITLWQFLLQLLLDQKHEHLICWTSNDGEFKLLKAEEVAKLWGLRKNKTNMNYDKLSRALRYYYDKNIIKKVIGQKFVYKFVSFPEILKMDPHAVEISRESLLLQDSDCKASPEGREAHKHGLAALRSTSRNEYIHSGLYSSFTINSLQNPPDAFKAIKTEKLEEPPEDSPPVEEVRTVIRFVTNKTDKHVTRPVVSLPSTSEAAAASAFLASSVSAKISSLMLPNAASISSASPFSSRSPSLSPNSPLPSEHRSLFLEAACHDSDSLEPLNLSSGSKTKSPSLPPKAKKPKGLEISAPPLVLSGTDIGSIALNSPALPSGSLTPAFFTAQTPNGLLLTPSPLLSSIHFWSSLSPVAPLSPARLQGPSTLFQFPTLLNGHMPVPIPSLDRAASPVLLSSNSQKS
The procedure, abridged: as §1

Experiment [4] deals with ETV5 (Homo sapiens, UniProt P41161 1-510). The procedure, abridged:
as §1

The target of experiment [5] is T3, ELF3 (Homo sapiens, UniProt P78545 1-371).
T3 sequence: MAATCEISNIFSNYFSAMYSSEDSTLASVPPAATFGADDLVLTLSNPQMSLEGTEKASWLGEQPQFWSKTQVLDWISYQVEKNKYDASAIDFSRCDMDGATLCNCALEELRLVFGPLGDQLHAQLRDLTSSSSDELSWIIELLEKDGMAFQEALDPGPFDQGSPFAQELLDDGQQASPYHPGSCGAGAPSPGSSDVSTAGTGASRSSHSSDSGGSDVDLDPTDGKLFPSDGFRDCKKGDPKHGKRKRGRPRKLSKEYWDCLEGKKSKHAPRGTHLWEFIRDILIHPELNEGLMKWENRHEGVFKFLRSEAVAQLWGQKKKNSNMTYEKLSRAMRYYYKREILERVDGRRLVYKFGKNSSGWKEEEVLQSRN
The procedure, abridged:
as §1

The target of experiment [6] is ETV6 (Homo sapiens, UniProt P41212 1-452). The procedure, abridged: as §1
Experiment [7] addresses T4, SPDEF (Homo sapiens, UniProt O95238 1-335).
T4 sequence: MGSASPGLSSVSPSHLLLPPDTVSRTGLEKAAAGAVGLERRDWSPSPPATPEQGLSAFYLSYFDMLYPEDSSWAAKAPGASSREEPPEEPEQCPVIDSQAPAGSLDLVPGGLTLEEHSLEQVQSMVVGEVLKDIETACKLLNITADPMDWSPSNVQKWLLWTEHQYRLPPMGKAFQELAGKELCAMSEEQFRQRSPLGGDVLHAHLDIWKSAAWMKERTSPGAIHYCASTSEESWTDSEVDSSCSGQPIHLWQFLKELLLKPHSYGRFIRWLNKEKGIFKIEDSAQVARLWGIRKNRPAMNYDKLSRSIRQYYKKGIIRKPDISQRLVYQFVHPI
The procedure, abridged: as §1

Experiment [8] has as its target T5, ELK1 (Homo sapiens, UniProt P19419 1-428).
T5 sequence: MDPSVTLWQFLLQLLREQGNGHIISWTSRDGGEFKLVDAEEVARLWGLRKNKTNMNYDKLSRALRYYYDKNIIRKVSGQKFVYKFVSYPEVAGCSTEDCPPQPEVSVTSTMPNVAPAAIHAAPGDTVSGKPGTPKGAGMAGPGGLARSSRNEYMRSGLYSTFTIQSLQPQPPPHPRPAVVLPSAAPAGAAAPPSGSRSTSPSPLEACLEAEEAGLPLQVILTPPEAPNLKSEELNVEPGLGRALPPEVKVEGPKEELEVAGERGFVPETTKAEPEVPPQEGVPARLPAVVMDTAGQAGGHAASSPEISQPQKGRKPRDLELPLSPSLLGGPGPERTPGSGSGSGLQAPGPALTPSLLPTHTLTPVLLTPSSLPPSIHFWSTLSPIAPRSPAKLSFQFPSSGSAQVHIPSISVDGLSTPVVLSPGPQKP
In short, it runs like this: as §1

Experiment [9] has as its target T6, ETV7 (Homo sapiens, UniProt Q9Y603 1-341).
T6 sequence: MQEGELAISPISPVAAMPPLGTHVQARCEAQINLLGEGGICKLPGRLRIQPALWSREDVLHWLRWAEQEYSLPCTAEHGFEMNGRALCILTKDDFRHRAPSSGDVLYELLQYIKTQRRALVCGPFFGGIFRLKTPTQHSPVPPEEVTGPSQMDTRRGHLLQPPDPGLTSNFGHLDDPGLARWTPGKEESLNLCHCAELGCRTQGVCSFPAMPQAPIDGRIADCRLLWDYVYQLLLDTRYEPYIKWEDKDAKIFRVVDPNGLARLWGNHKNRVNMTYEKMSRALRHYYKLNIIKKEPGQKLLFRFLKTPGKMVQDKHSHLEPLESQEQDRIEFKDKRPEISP
In short, it runs like this:
as §1

Experiment [10] addresses T7, ETV3 (Homo sapiens, UniProt P41162-2 1-143).
T7 sequence: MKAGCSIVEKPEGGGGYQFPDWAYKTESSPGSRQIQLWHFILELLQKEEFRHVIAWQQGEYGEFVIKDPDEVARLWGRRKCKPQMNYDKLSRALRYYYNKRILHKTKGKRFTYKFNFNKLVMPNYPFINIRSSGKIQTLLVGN
The procedure, abridged:
as §1

Sequence of ETV5 (P41161 whole entry): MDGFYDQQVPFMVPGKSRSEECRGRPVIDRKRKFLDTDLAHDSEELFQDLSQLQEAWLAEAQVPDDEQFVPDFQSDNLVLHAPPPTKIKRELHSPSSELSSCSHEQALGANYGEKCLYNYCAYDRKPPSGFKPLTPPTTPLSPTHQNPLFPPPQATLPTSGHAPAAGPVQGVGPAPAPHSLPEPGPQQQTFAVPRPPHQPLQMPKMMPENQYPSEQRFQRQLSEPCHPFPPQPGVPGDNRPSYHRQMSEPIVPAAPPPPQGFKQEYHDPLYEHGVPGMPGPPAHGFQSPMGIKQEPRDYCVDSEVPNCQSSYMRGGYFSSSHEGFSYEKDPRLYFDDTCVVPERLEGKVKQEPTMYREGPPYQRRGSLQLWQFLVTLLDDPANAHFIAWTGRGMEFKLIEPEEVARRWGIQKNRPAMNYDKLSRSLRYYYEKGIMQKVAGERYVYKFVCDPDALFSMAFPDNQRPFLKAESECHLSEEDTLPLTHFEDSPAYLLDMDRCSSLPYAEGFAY
Sequence of ETV6 (P41212 whole entry): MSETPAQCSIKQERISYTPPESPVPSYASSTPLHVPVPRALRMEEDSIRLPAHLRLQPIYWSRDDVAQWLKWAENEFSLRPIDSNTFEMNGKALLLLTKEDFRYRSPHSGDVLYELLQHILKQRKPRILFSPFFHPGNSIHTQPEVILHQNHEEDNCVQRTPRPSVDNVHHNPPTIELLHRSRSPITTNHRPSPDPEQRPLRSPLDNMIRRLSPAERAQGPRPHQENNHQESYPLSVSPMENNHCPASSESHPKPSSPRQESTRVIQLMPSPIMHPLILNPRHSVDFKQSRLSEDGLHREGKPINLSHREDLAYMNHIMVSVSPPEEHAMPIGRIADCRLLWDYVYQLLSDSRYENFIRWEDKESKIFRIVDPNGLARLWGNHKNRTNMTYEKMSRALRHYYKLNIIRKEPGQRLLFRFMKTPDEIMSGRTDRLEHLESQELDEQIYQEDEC
Sequence of ELF1 (P32519 whole entry): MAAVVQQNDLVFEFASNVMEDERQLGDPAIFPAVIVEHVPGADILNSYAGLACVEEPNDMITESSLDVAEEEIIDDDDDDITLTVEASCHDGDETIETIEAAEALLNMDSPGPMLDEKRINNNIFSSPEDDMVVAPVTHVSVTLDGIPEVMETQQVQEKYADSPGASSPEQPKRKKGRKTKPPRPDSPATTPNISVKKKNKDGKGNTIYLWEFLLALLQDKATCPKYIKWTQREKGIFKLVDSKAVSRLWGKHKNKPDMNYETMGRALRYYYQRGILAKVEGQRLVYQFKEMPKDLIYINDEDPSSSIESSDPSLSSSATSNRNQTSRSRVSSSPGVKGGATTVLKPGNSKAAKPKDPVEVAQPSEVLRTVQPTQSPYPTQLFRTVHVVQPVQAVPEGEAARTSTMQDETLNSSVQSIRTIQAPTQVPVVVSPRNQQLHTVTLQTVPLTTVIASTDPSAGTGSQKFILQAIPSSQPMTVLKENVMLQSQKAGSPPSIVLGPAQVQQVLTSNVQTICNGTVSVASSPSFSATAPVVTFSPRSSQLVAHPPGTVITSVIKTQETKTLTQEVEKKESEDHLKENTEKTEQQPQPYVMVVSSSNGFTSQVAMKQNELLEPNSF

For the sequence AACTGT, the binding signal in experiment [1] is 1.01 fold enrichment (6-mer frequency, TF over GST control); in experiment [2], 1.02 fold enrichment (6-mer frequency, TF over GST control); in [3], 1.06 fold enrichment (6-mer frequency, TF over GST control); in experiment [4] it was 1 fold enrichment (6-mer frequency, TF over GST control); in experiment [5] it was 1.09 fold enrichment (6-mer frequency, TF over GST control); in experiment [6], 1.04 fold enrichment (6-mer frequency, TF over GST control).

For AGTACC, the binding signal in [4] was 1.04 fold enrichment (6-mer frequency, TF over GST control); in [7] it was 1.01 fold enrichment (6-mer frequency, TF over GST control); in experiment [6], 1.04 fold enrichment (6-mer frequency, TF over GST control).

On to GCCCGG, for which the binding signal was 1.03 fold enrichment (6-mer frequency, TF over GST control) in experiment [8]; 1.01 fold enrichment (6-mer frequency, TF over GST control) in experiment [4]; 1.06 fold enrichment (6-mer frequency, TF over GST control) in [7]; 1.01 fold enrichment (6-mer frequency, TF over GST control) in [9]; 1.07 fold enrichment (6-mer frequency, TF over GST control) in experiment [10].
